Among the data in PubChem BioAssay (NCI) are growth values, retold here.

Assay in all cases: NCI-60 one-dose screen, 48 h (100 = growth as untreated, 0 = no growth, -100 = all killed)
What all share (details): 10 µM unless noted

For experiment [1], the system named is NCI-H23 lung.
Experiment [2] concerns NCI-H226 lung.
The subject of experiment [3] is NCI-H322M lung.
The test system of experiment [4] is HOP-62 NSCLC.
Experiment [5] concerns NCI-H460 lung.
The test system of experiment [6] is NCI-H522 lung.
In experiment [7] the test system is A549/ATCC NSCLC.
The subject of experiment [8] is 786-0 renal.
Experiment [9] concerns COLO 205 colon.
The subject of experiment [10] is DU-145 prostate.
Experiment [11] relates to K-562 leukemia.
For experiment [12], the system named is MALME-3M melanoma.
For experiment [13], the system named is MDA-MB-231 breast.
The test system of experiment [14] is RXF 393 renal.
Experiment [15] relates to SF-268 CNS.
Experiment [16] relates to SF-295 CNS.
For experiment [17], the system named is SF-539 CNS.
Experiment [18] deals with UACC-257 melanoma.
The subject of experiment [19] is M14 melanoma.
Experiment [20] concerns HCT-15 colon.

About 83,000 compounds went through this panel and 20% of them were active in at least one assay; those are over-represented in the sample as a whole.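 Cells were grown in 96-well plates and exposed to the test compound at a single concentration for 48 hours; results are reported as percent growth, with values below 10 considered active.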 Values without a mark were called inactive. Active and inactive are the calls of the source.

Regarding `O=C1/C(=C/c2ccc([N+](=O)[O-])s2)Oc2ccc(Br)cc21`, the growth in experiment [1] was -48.3% (active); in [2], -57% (active); in experiment [3], -29.7% (active); in experiment [4], -49.8% (active); in experiment [5], -51.9% (active); in experiment [6], -77.7% (active). For the same compound, the growth in experiment [7] was -39.6% (active); in experiment [8], -13.4% (active); in experiment [9] it was -80% (active); in experiment [10], -72.1% (active); in experiment [11] it was -5.87% (active); in experiment [12], -59.7% (active). Moreover, the growth in experiment [13] was -64% (active); in [14], -59.9% (active); in experiment [15], -52.1% (active); in experiment [16], -31.3% (active); in experiment [17] it was -73.7% (active); in [18], -39.2% (active). The growth was -54.1% (active) in experiment [19] and -3.34% (active) in experiment [20].
Take `c1csc([C@@H]2C[C@@H]3Cc4ccc5ccccc5c4N2O3)c1`: the growth is 95.5% in [1]; 108% in [2]; 91.2% in experiment [3]; 112% in [4]; 109% in experiment [5]; 87% in experiment [6]. The growth was 90.8% in [7]; 98.2% in experiment [8]; 120% in experiment [9]; 113% in experiment [10]; 93.2% in experiment [11]; 86.4% in experiment [12]. The growth in experiment [13] was 89.1%; in experiment [14], 104%; in [15] it was 108%; in experiment [16], 109%; in experiment [17], 90.5%; in experiment [18], 98.7%. Also, the growth in experiment [19] was 99.7%; in experiment [20], 93.7%.
For the compound `c1ccc(-c2nnc(Nc3nnc(-c4ccccc4)s3)s2)cc1`, the growth is 109% in experiment [1]; 101% in experiment [2]; 86.9% in [3]; 101% in experiment [4]; 101% in experiment [5]; 104% in experiment [6]. Also, the growth was 103% in experiment [7]; 106% in [8]; 116% in experiment [9]; 112% in [10]; 111% in experiment [11]; 101% in [12]. In addition, the growth is 102% in experiment [13]; 105% in [14]; 103% in experiment [15]; 102% in experiment [16]; 101% in experiment [17]; 99.1% in experiment [18]. In addition, the growth is 105% in [19] and 102% in experiment [20].
Consider `COc1ccc2c3c(c(OCCCN(C)C)nc2c1)-c1ccc(Cl)cc1C3=O`, for which the growth in experiment [1] is -2.72% (active); in experiment [2] it was 32.1%; in experiment [3] it was 3.92% (active); in experiment [4] it was 10% (active); in experiment [5] it was -81.2% (active); in experiment [6], -64.3% (active). The growth in [7] is -64.1% (active); in experiment [8], -40.3% (active); in experiment [9], -45.2% (active); in experiment [10] it was 15.3%; in experiment [11], -59% (active); in experiment [12], -57.5% (active). Further, the growth was -62.3% (active) in [13]; -91.9% (active) in experiment [14]; 43.9% in experiment [15]; 86% in [16]; 13.9% in [17]; 86.9% in experiment [18]. Further, the growth in experiment [19] is -59.2% (active); in experiment [20], -89.4% (active).
Regarding `C[C@]12CC[C@@H]3c4ccc(O)c([N+](=O)[O-])c4CC[C@H]3[C@@H]1CC[C@@H]2NS(=O)(=O)c1cccc(Br)c1`, the growth in experiment [1] was 28%; in experiment [2], 62.4%; in [3] it was 53.8%; in [4], 78.3%; in experiment [5], 20%; in experiment [6] it was -50.4% (active). For the same compound, the growth in [7] is 19%; in experiment [8], 42.8%; in experiment [9], 101%; in [10] it was 52.7%; in experiment [11] it was 8.39% (active); in experiment [12], 31.1%. For the same compound, the growth was 26.7% in [13]; 10.4% in [14]; 36.2% in [15]; 53.2% in [16]; 67.5% in experiment [17]; 49.1% in experiment [18]. The growth in experiment [19] is 43.4%; in experiment [20], 26.7%.
Consider `N=c1ccn2c(n1)O[C@@H]1[C@@H](O)[C@H](CO)O[C@@H]12`, for which the growth is 33.3% in experiment [1]; 92.4% in [2]; 82.2% in experiment [3]; 47.7% in [4]; 12.3% in experiment [5]; 39.4% in experiment [6]. The growth in [7] was 22.2%; in experiment [8] it was 31.1%; in [9] it was 49.3%; in experiment [10], 51.4%; in experiment [11] it was 67.1%; in experiment [12] it was 59.1%. Moreover, the growth was 91.7% in experiment [13]; 96.4% in experiment [14]; 65.8% in experiment [15]; 88.7% in experiment [16]; 98.4% in experiment [17]; 70.3% in [18]. The results for the growth in experiment [19] and in experiment [20] were -1.79% (active) and 64.4%, respectively.
`CCCCCCCCCCC[C@@H](C[C@H]1OC(=O)[C@H]1CCCCCC)OC(=O)[C@@H](CC(C)C)NC=O`: the growth in experiment [1] is 70.1%; in [2], 72.6%; in [3], 94.2%; in experiment [4], 72.3%; in experiment [5], 42.9%; in experiment [6], 59.9%. The growth was 83.6% in [7]; 44.8% in experiment [8]; 81% in experiment [9]; 92.2% in experiment [10]; 45.2% in [11]; 89.4% in [12]. Moreover, the growth in experiment [13] is 60.9%; in experiment [14], 44.1%; in experiment [15], 65.2%; in [16], 24.7%; in experiment [17], 63.1%; in experiment [18], 99.6%. The results for the growth in experiment [19] and in [20] were 62.6% and 34.8%, respectively.
For the compound `Cc1scc2c1N(C(=O)CN1CCN(C)CC1)c1ccccc1NC2=O`, the growth was 93.9% in [1]; 109% in experiment [2]; 105% in experiment [3]; 103% in experiment [4]; 124% in [5]; 104% in experiment [6]. Further, the growth is 104% in experiment [7]; 98.8% in experiment [8]; 108% in experiment [9]; 118% in [10]; 108% in [11]; 108% in experiment [12]. The growth in experiment [13] was 99.6%; in experiment [14] it was 111%; in experiment [15] it was 110%; in experiment [16] it was 101%; in experiment [17], 112%; in experiment [18], 106%. Besides, the growth is 111% in experiment [19] and 107% in experiment [20].
Take `O=C(Nc1ccc(Cl)cc1Cl)Nc1ccc(-c2cccnc2)cc1N1CCC(CO)CC1`: the growth is 29% in experiment [1]; 55.4% in experiment [2]; 61.5% in experiment [3]; 42% in experiment [4]; 35.1% in [5]; 53.4% in experiment [6]. Further, the growth in [7] was 27.2%; in experiment [8] it was 52.3%; in [9], 16.1%; in [10] it was 54.2%; in experiment [11] it was 17.7%; in experiment [12], 41.3%. Besides, the growth in [13] was 13.6%; in experiment [14], 49.5%; in [15] it was 48.4%; in experiment [16] it was 81.6%; in [17], 30.9%; in experiment [18] it was 47.8%. The figures for the growth in experiment [19] and in [20] were 36% and 26.8%, respectively.
Turning to `Cc1c(C)c(N2C(=O)C=CC2=O)c(C)c(C)c1N1C(=O)C=CC1=O`, the growth in [1] is 96.3%; in experiment [2], 108%; in [3], 112%; in [4], 91.6%; in [5] it was 115%; in experiment [6] it was -49.4% (active). Moreover, the growth was 89.6% in experiment [7]; 93.2% in experiment [8]; 78.7% in experiment [9]; 104% in experiment [10]; 77.8% in experiment [11]; 126% in [12]. The growth is 114% in experiment [13]; 54.7% in [14]; 110% in experiment [15]; 109% in experiment [16]; 114% in [17]; 75.6% in experiment [18]. In addition, the growth in experiment [19] was 86.5%; in experiment [20], 117%.
Consider `O=C(Oc1ccc[nH]c1=O)c1cccc(Cl)c1`, for which the growth in experiment [1] is 95.6%; in experiment [2], 109%; in experiment [3] it was 99.9%; in [4], 90.5%; in experiment [5], 100%; in experiment [6] it was 95.3%. For the same compound, the growth in [7] was 101%; in experiment [8], 90.7%; in experiment [9], 84.4%; in experiment [10], 113%; in experiment [11], 104%; in experiment [12], 104%. In addition, the growth is 103% in experiment [13]; 163% in experiment [14]; 101% in experiment [15]; 108% in experiment [16]; 88.2% in experiment [17]; 113% in experiment [18]. Moreover, the growth in experiment [19] was 95.8%; in experiment [20], 91.2%.
Regarding `c1ccc(N2CCN(c3nncc4ccccc34)CC2)nc1`, the growth is 105% in [1]; 98.1% in [2]; 114% in [3]; 102% in experiment [4]; 108% in [5]; 99.4% in experiment [6]. Moreover, the growth in experiment [7] was 100%; in experiment [8] it was 104%; in experiment [9], 106%; in [10], 99%; in experiment [11] it was 106%; in experiment [12], 109%. In addition, the growth is 108% in experiment [13]; 108% in [14]; 103% in experiment [15]; 107% in experiment [16]; 113% in experiment [17]; 99% in experiment [18]. The results for the growth in experiment [19] and in experiment [20] were 102% and 108%, respectively.
Consider `CC[C@@H]1OC(=O)[C@H](C)[C@@H](O[C@H]2C[C@@](C)(OC)[C@@H](O)[C@H](C)O2)[C@H](C)[C@@H](O[C@@H]2O[C@H](C)C[C@H](N(C)C)[C@H]2O)[C@](C)(O)C[C@@H](C)[C@@H]2N[C@@H](COCCOC)O[C@H]([C@H]2C)[C@]1(C)O`, for which the growth is 94% in experiment [1]; 110% in [2]; 96% in experiment [3]; 107% in experiment [4]; 117% in experiment [5]; 98.6% in [6]. The growth in experiment [7] is 100%; in [8], 95.8%; in experiment [9], 98.7%; in experiment [10] it was 100%; in experiment [11], 103%; in [12], 99.5%. Also, the growth in experiment [13] is 94.6%; in experiment [14], 116%; in [15], 112%; in experiment [16], 110%; in experiment [17] it was 106%; in experiment [18] it was 106%. For the same compound, the growth in experiment [19] is 99.7%; in [20], 109%.
Turning to `Cc1cc(C(C)(C)c2cc(C)c(O)c(CN(C)C)c2)cc(CN(C)C)c1O`, the growth in experiment [1] is 105%; in experiment [2] it was 96.5%; in [3], 70.7%; in experiment [4], 99.8%; in experiment [5], 101%; in experiment [6], 85.7%. In addition, the growth is 97.7% in experiment [7]; 73.1% in [8]; 89% in [9]; 97.1% in experiment [10]; 76.6% in experiment [11]; 57.7% in [12]. The growth in experiment [13] was 59.5%; in [14], 61.5%; in [15], 101%; in experiment [16], 100%; in experiment [17], 80.3%; in [18], 85%. Moreover, the growth in experiment [19] was 77.7%; in experiment [20], 80.8%.
